High-throughput results deposited in PubChem by several laboratories.
PrP UTR inh – inhibition of PrP 5' UTR reporter expression; actives 0.35% (n = 340,000); AID 488862, 2010; cell-based PrP 5' UTR mRNA reporter, plate reader; inhibition, % (concentration not given with the values); in the data active = inhibition above about 52%; also: 0 = median of the neutral control wells
Rv3671c protease – Rv3671c serine protease inhibitors, primary screen, biochemical, fluorescence polarization, M. tuberculosis H37Rv. actives 0.048% (n = 320,000). inhibition, % at 5.96 µM; in the data active = inhibition above about 38%;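 also: extracellular domain of Rv3671c used as enzyme; 0% = enzyme with DMSO and 100% = no enzyme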
FadD28 binding – inhibitors of FadD28 bisubstrate probe binding, primary screen, biochemical, fluorescence polarization, single point; inhibition, % at 12.5 µM; actives 0.22% (n = 360,000); AID 588549, 2011; in the data active = inhibition above about 8.5%, passing the limit was not always enough; inconclusive = no clear call, values can overlap the other calls
PriA SSB inh – inhibitors of Klebsiella pneumoniae PriA binding to SSB C-terminal tail, primary screen, biochemical, AlphaScreen; inhibition, % at 33 µM; actives 0.6% (n = 430,000); AlphaScreen SSBct-PriA binding, biotinylated peptide; in the data active = inhibition mostly above about 37%, no sharp cut-off; inactive = mostly below about 20%;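 also: plate controls were negative control peptide for no effect and reference peptide for full effect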
UGM FP inh – M. tuberculosis UGM enzyme inhibitors, primary screen, biochemical, fluorescence polarization, single point; UDP-galactopyranose mutase (Mycobacterium tuberculosis (strain ATCC 25618 / H37Rv)), …; purified UGM, fluorescence polarization probe displacement; inhibition, % at 10 µM; actives 0.06% (n = 320,000); in the data active = inhibition above about 10%, passing the limit was not always enough; inconclusive = no clear call, values can overlap the other calls
Target sequence (P9WIQ1 whole entry, looked up): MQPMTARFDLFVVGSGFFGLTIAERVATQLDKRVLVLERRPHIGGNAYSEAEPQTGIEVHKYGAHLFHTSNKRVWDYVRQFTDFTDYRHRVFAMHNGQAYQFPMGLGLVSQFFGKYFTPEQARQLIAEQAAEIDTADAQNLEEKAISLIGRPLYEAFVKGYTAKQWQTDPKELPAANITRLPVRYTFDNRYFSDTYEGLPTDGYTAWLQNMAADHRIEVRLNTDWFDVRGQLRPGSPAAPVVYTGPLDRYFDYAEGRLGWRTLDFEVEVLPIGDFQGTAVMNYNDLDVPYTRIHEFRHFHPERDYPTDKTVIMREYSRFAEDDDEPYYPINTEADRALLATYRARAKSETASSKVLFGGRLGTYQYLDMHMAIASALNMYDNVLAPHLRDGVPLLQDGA
PrPC TRFRET – inhibitors of human cell surface prion protein PrPC, primary screen, cell-based, TR-FRET; Major prion protein (Homo sapiens), P04156; TR-FRET read-out; inhibition, % at 13.8 µM; actives 0.43% (n = 370,000); AID 720596, 2013; in the data active = inhibition above about 24%; also: 0% = median of the test wells and 100% = reference compound wells
PrP UTR cherry – prion 5' UTR mRNA inhibition, cherry-pick retest. AID 504592, 2011. cell-based prion protein 5' UTR reporter, plate reader. shares compounds with PrP UTR inh. actives 48% (n = 1,100). inhibition, % at 2.5 µM; in the data active = inhibition above about 54%; inconclusive = no clear call, values can overlap the other calls
An asterisk follows results filed as active; ! = a repeat was not active. An excerpt weighted towards active compounds, which were near 1.2% of everything screened.

`COc1coc(C(=O)Nc2ccc(F)c(Cl)c2)cc1=O` gave PriA SSB inh -12.
CSc1ccc(COC(=O)c2cc([N+](=O)[O-])ccc2N2CCOCC2)cc1 was read as PrP UTR inh 72*, Rv3671c protease -1, FadD28 binding -3, PriA SSB inh 19, UGM FP inh 0, PrPC TRFRET 8 and PrP UTR cherry 89*.
Screening C[C@@H]1O[C@@H](O[C@H]2C[C@@H](O)[C@]3(CO)[C@H]4[C@H](O)C[C@]5(C)[C@@H](C6COC(=O)C6)CC[C@]5(O)[C@@H]4CC[C@]3(O)C2)[C@H](O)[C@H](O)[C@H]1O (some centres undefined) returned PrP UTR inh 59*, Rv3671c protease 1, FadD28 binding -3, PriA SSB inh -2, UGM FP inh -4, PrPC TRFRET 4 and PrP UTR cherry 70*.
`O=C(NNC(=O)c1cccs1)c1ccc([N+](=O)[O-])cc1` gave Rv3671c protease 4, PriA SSB inh -11, UGM FP inh -2 and PrPC TRFRET -24.
Cc1cc(C(=O)COc2cccnc2[N+](=O)[O-])c(C)n1-c1ccccc1 was read as PrP UTR inh 58*, Rv3671c protease 4, FadD28 binding -1, PriA SSB inh 5, UGM FP inh -2, PrPC TRFRET 6 and PrP UTR cherry inconclusive.
Screening CCOc1ccccc1Oc1coc2c3c(ccc2c1=O)OCN(Cc1ccco1)C3 returned PriA SSB inh -9.
COc1ccccc1-c1nc(C#N)c(N2CCC(Cc3ccccc3)CC2)o1 was read as PrP UTR inh -11, Rv3671c protease 2, FadD28 binding -2, PriA SSB inh 16, UGM FP inh 2 and PrPC TRFRET 3.
`O=C(c1cn(-c2cc(N3CCCCC3)ncn2)cn1)N1CCN(c2ccccn2)CC1` gave PriA SSB inh -4.
For C#C[C@]1(O)CC[C@H]2[C@@H]3CCc4cc(OC5CCCC5)ccc4[C@H]3CC[C@@]21C the results were PrP UTR inh 61*!, Rv3671c protease -3, FadD28 binding -4, PriA SSB inh -1, UGM FP inh -3, PrPC TRFRET -2 and PrP UTR cherry -13.
Cc1[nH]c(=O)[nH]c(=O)c1CCc1nnc(SCC(=O)NC2CCS(=O)(=O)C2)o1 (centres undefined) was read as PriA SSB inh 7.
CCc1ccc(/C=C2\SC(=S)N(CCCC(=O)NCCCN3CCOCC3)C2=O)cc1 was read as FadD28 binding -3 and PrPC TRFRET -12.
Screening O=C(c1ccc(Cl)c(S(=O)(=O)N2CCCCCC2)c1)N1CCc2ccccc21 returned PriA SSB inh -16.
`CCC1CCCCN1C(=S)NC(=O)c1ccc(F)c(S(=O)(=O)N2CCOCC2)c1` (centres undefined) gave PrP UTR inh 59*, Rv3671c protease -2, FadD28 binding -3, PriA SSB inh -16, UGM FP inh -8, PrPC TRFRET 5 and PrP UTR cherry 5.
For COC(=O)c1nn(-c2ccc3c(c2)CCN3C(C)=O)cc1O the results were PrP UTR inh 82*, Rv3671c protease -6, FadD28 binding 1, PriA SSB inh -13, UGM FP inh 4, PrPC TRFRET 2 and PrP UTR cherry 81*.
For Cc1ccc(C(=O)Nc2cnc3ccccc3c2)cc1 the results were PrP UTR inh 89*, Rv3671c protease -10, FadD28 binding 0, PriA SSB inh -3, UGM FP inh 1, PrPC TRFRET -1 and PrP UTR cherry 87*.
`C=CCOc1ccc(/C=N/NC(=O)CC#N)cc1OC` gave PriA SSB inh inactive.
Screening C(=N\Nc1ccc2ccccc2n1)/c1ccc2c(c1)OCCO2 returned PrP UTR inh 83*, Rv3671c protease 2, FadD28 binding -1, UGM FP inh 2, PrPC TRFRET 7 and PrP UTR cherry 69*.
`Cc1c(C(=O)OCCOC(C)C)[nH]c2c1C(=O)CC(c1ccco1)C2` (centres undefined) gave PrP UTR inh 66*, Rv3671c protease 7, FadD28 binding -1, PriA SSB inh 4, UGM FP inh -1 and PrP UTR cherry 90*.
`CCN1C(=O)N[C@@H](CCc2ccccc2)[C@H](C(C)=O)[C@H]1C` gave PrP UTR inh 66*, Rv3671c protease -6, FadD28 binding -3, PriA SSB inh -7, UGM FP inh 0, PrPC TRFRET -3 and PrP UTR cherry -26.
`CN=c1scc(-c2cccs2)n1/N=C/c1ccccc1O` gave PrP UTR inh 94*, Rv3671c protease 7, FadD28 binding 2, UGM FP inh -1, PrPC TRFRET -3 and PrP UTR cherry 90*.
For Cc1cnc(C(=O)OC(C)C(=O)Nc2ccc(Oc3ccccc3)cc2)cn1 (centres undefined) the results were PrP UTR inh 90*, Rv3671c protease -2, FadD28 binding -4, PriA SSB inh -18, UGM FP inh -1, PrPC TRFRET 1 and PrP UTR cherry -12.
COCCn1c(C)cc(C(=O)COC(=O)c2cc3c(s2)CCC3)c1C was read as PrP UTR inh -41, Rv3671c protease -2, FadD28 binding 1, PriA SSB inh -3, UGM FP inh 1 and PrPC TRFRET 1.
`C[C@]12CCC(=O)C[C@@H]1CC[C@@H]1[C@@H]2CC[C@]2(C)C=CC[C@@H]12` gave PrP UTR inh 66*, Rv3671c protease 10, FadD28 binding -1, PriA SSB inh -14, UGM FP inh -2, PrPC TRFRET -3 and PrP UTR cherry 9.
Screening C/C(=N\NC(N)=O)c1ccccc1 returned PrP UTR inh 72*, Rv3671c protease 2, FadD28 binding -4, UGM FP inh 3, PrPC TRFRET 7 and PrP UTR cherry -7.
`CC1OC(OC2CC(O)C3(CO)C4C(O)CC5(C)C(C6=CC(=O)OC6)CCC5(O)C4CCC3(O)C2)C(O)C(O)C1O` (centres undefined) gave PrP UTR inh 91*, FadD28 binding -4, PriA SSB inh -3, PrPC TRFRET -5 and PrP UTR cherry 93*.
For CC(C)(S)[C@@H](N)C(=O)O the results were PrP UTR inh 64*, Rv3671c protease 5, FadD28 binding -5, PriA SSB inh -18, PrPC TRFRET -2 and PrP UTR cherry 10.
CCOC(=O)C1(Cc2ccccc2)CCCN(CCO)C1 (centres undefined) was read as PrP UTR inh -64, Rv3671c protease -3, FadD28 binding -5, PriA SSB inh -1, UGM FP inh -2 and PrPC TRFRET 2.
Screening COC(=O)c1ccccc1NC(=O)c1cccn(Cc2c(F)cccc2Cl)c1=O returned PriA SSB inh -20.
